# Source: PubChem (National Center for Advancing Translational Sciences (NCATS))
# This is a sample that favours compounds with a hit; in the whole collection about 8.7% have one here.
# 12-LOX inh: blocks human arachidonate 12S-lipoxygenase | Potency, µM (doses to about 108 µM), hits mostly inhibitors | purified 12hLO, xylenol orange hydroperoxide absorbance | P18054 | hit rate 1.1% among 580,000
#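 Purified human 12hLO (150 nM final) in 25 mM Hepes, 0.01% Triton X-100, pH 7.0 was preincubated 15 min at room temperature with compound. Then 40 uM arachidonic acid was added, 30 min. Hydroperoxide was read by Fe-XO absorbance ratio 573/405 nm.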
# HP1b chromo inh: inhibitors of HP1-beta chromodomain binding to methylated histone tails. P83916. Potency, µM (doses to about 114 µM), hits mostly inhibitors. hit rate 0.56% among 390,000. AID 540317. AlphaScreen HP1-beta / biotin-H3K9me3 peptide binding; also: nearly all actives have a fitted effect of over 70% in size
# Target sequence (P83916 whole entry, looked up): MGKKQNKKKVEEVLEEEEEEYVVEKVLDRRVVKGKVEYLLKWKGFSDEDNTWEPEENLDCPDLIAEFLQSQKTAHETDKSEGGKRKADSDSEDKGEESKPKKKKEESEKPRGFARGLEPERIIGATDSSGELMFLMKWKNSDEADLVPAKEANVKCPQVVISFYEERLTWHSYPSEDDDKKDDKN
#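 Compound inhibition of the preformed complex between 50 nM HP1-beta and 50 nM biotinylated H3K9me3 peptide was read by AlphaScreen. Buffer was PBS pH 7.4 with 0.01% Tween-20. Incubations ran 30 min at room temperature, with 10 ug/mL donor/acceptor beads.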
# JMJD2A Tudor inh: JMJD2A Tudor domain (human) inhibition; AlphaScreen JMJD2A-Tudor / H3K4me3 peptide binding; hit rate 4.4% among 390,000; Potency, µM (titrated, usually from 114 µM), usual class: inhibitors; O75164; also: nearly all actives have a fitted effect of over 50% in size
# BAZ2B block: blocks human BAZ2B | Potency, µM (doses to about 114 µM), actives largely listed as inhibitors | AID 504333 | Q9UIF8 | hit rate 4.4% among 360,000 | AlphaScreen BAZ2B-H3K14Ac peptide displacement; also: nearly all actives have a fitted effect of over 60% in size
#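 Compounds, titrated to a top concentration of 110 uM, were incubated 30 min at room temperature with preformed BAZ2B/acetyl-K14 H3 peptide complex (50 nM each). Proximity signal was measured by AlphaScreen after 20 min with beads.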
# Sfp PPTase inh: Sfp phosphopantetheinyl transferase inhibition | Biochemical Sfp PPTase activity, qHTS | Potency, µM, usual class: inhibitors | hit rate 3.5% among 310,000;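 also: the enzyme is Sfp with the accession as filed and its product quenches rhodamine fluorescence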
#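 Fluorescence-quenching assay with 15 nM Sfp, 5 uM rhodamine-CoA and 12.5 uM BHQ-2-labelled ybbR peptide in pH 7.6 Hepes/MgCl2 buffer. Enzyme was pre-incubated with compound for 15 min at room temperature. Rate was taken from the 30-min fluorescence change (525/598 nm).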
# G9a block: G9a (human) methyltransferase inhibition | Q96KQ7 | G9a H3K9 monomethylation, AlphaScreen, 2 h | Potency, µM (doses to about 102 µM), usual class: inhibitors | hit rate 8.8% among 350,000 | AID 504332; also: nearly all actives have a fitted effect of over 75% in size
# Target sequence (Q96KQ7 913-1193 limits assumed): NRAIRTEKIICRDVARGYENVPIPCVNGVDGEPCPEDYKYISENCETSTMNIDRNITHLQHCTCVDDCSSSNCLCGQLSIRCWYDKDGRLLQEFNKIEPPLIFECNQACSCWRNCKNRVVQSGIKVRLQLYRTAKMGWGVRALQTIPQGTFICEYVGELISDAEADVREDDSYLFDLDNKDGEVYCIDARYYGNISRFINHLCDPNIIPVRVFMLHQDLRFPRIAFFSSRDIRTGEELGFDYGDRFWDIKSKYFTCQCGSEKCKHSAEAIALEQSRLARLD
#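 Enzyme 20 nM + cpd, 15 min RT; add b-H3K9 pep 500 nM / SAM 20 uM; 2 h RT; anti-H3K9me1 Ab 0.5 ug/mL + SA donor / anti-rabbit acceptor beads 20 ug/mL each, 10 min; AlphaScreen read.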
# Numbers stand for hits; – = inactive; ? = inconclusive; · = no result shown; ! = a repeat was not active; [ ] = remark or other dose. Calls follow the shape of the dose curve; as a rule, active = well fitted curve in the direction sought with a large enough effect; inconclusive = small, poorly fitted or top-dose-only effect, or another doubt; inactive = no such curve, though single readings can be large; an effect the other way counts as inactive or inconclusive.
SMILES,12-LOX inh,HP1b chromo inh,JMJD2A Tudor inh,BAZ2B block,Sfp PPTase inh,G9a block
Cc1nc(N)sc1-c1csc(Nc2ccccn2)n1,–,–,79µM,–,56µM,?
COc1cc(CN2CC(=O)N(c3ccccc3Cl)C2=S)cc(OC)c1OC,–,–,–,–,–,–
O=C(Nc1nc2ccccc2[nH]1)c1cccc([N+](=O)[O-])c1,–,–,–,–,–,–
Cc1c(C(=O)N(Cc2ccc(N(C)C)cc2)CC2CCCO2)oc2ccc(Cl)cc12 (centres undefined),–,?,13µM,10µM,·,11µM
Cc1ccc(NC(=O)C(C)N(C)Cc2ccc3c(c2)OCCO3)cc1 (centres undefined),–,·,·,·,·,·
CCCc1[nH]n(-c2ccc([N+](=O)[O-])cc2)c(=O)c1C=NCCCn1ccnc1,–,–,–,50µM,–,–[12.7 µM]
O=C1OC(CN(Cc2ccccc2)Cc2ccccc2)CN1N=Cc1ccc([N+](=O)[O-])o1 (centres undefined),12.6µM,–,–,·,·,·
CCN(CC)S(=O)(=O)c1ccc(N)cc1,–,–,–,–,–,–
Nc1c(C(=O)OCC(=O)Nc2cccc([N+](=O)[O-])c2)[nH]c(=O)[nH]c1=O,·,–,79µM,·,·,·
COCCn1ncc(N2CCCC(CC(=O)N3CC=C(c4ccccc4)CC3)C2)cc1=O (centres undefined),–,·,·,·,·,·
Cc1cc(NC(=O)Nc2nnc(N(C)C3CCCCC3)s2)ccc1Br,–,–,–,50µM,·,–
Cc1c(I)c(=O)n(-c2ccccc2)n1C,·,·,·,·,–,–
Cc1cccc2cc(C3CC(c4cccs4)=NN3C(=O)CCC(=O)O)c(Cl)nc12 (centres undefined),–,–,32µM,?,–,–
CCc1noc(CN2CCN(c3cc(C)nc(C(C)C)n3)CC2)n1,–,·,·,·,·,·
CCC(CC)C(=O)N1CCC2(CC1)C(=O)N(CC)c1ccccc12,–,·,·,·,·,·
c1cc2c(cc1CN1CCN(C3CCCCCC3)CC1)OCO2,?,?,18µM,18µM,56µM,10µM
CC(C)CCNC(=O)c1ccc(C2SCC(=O)N2Cc2ccco2)cc1 (centres undefined),–,–,–,–,8.9µM,?
Cc1cc(C)n2[nH]c(=O)c(N=Nc3cccc(Cl)c3)c2n1,?,–,–,?,–,–
CN(C)NC1CCS(=O)(=O)C1 (centres undefined),?,–,?,?,–,10µM
Cc1ccc(S(=O)(=O)N2CC(O)CC2C(=O)O)cc1 (centres undefined),–,–,–,–,–,–
COC(=O)c1ccc(C2Nc3c(C)cc(C)cc3C3C=CCC32)cc1 (centres undefined),–,–,?,79µM,·,4.5µM
CCOC(=O)N1CCC(NCCNC(=O)c2ccccc2)CC1,–,–,2.24µM!,44.7µM!,–,–[0.501 µM]
COc1ccc(OC)c(CCNC(=O)CSc2ccsc2[N+](=O)[O-])c1,–,–,45µM,?,–,32µM
Cc1snc2sc(C(=O)c3ccc(F)cc3)c(N)c12,–,–,–,–,39.8µM,·
O=C(O)c1ccc2[nH]c3c(c2c1)CSCC3,·,–,–,–,40µM,?
SMILES,12-LOX inh,HP1b chromo inh,JMJD2A Tudor inh,BAZ2B block,Sfp PPTase inh,G9a block
Fc1ccccc1C1c2cccn2CCN1C(=S)Nc1ccc(Br)cc1 (centres undefined),?,–,–,–,–,25.1µM
COCC(=O)NC[C@H]1OC[C@@H](NCc2cccc(C#N)c2)[C@@H]1O,–,·,·,·,·,·
Nc1c2c(nc3ccc(Br)cc13)N(Cc1ccccc1)CC2,?,–,?,–,?,?
COc1cc(/C=N/N2C(=O)CSC2=S)ccc1O,?,?,–,?,–,–[12.7 µM]
CCN(C(=O)C(C)N1C(=O)/C(=C/c2cccs2)SC1=S)C1CCS(=O)(=O)C1 (centres undefined),?,–,–,?,–,45µM
Cc1ccc(NC(=O)CCc2ccc(S(=O)(=O)N3CCOCC3)cc2)c(O)c1,–,–,–,·,·,·
O=C(O)C1C2C=CC(C2)C1C(=O)Nc1cccc(F)c1 (centres undefined),?,–,–,–,–,–
CCN1CCCC1CNC(=O)c1ccc(Sc2ccccc2Cl)c([N+](=O)[O-])c1 (centres undefined),?,–,?,28µM,–,–
CCS(=O)(=O)Nc1ccc(C2(C(=O)NC3CCCC3)CCCCC2)cc1,–,·,·,·,·,·
O=C(Cc1ccc2c(c1)OCCO2)c1c(O)cc(O)cc1O,?,–,?,–,–,–
N#Cc1cccc(OCC(=O)c2ccc3c(c2)CCCC3)c1,–,·,·,·,·,·
O=C(NC(=S)N1CCCCCC1)c1cccc([N+](=O)[O-])c1,–,–,–,?,·,–[2.33 µM]
O=C1CSC(=S)N1N=Cc1ccc(Cl)cc1Cl,35.5µM,?,?,·,·,·
C/C=C/c1ccc(OCCCCOc2ccccc2F)c(OC)c1,–,–,–,–,?,–
O=C(Cc1ccccc1Cl)NC1CCC(c2ccccc2)CC1 (centres undefined),–,·,·,·,·,·
COc1ccc(-c2nnc3ccc(SCC(=O)N4CCOCC4)nn23)cc1,–,–,–,–,–,22.4µM
CC(C)c1nc(C(=O)N2CCc3c([nH]c4ccccc34)C2c2ccccn2)cs1 (centres undefined),–,–,56µM,22µM,–,·
O=C(NCCCn1ccnc1)C(=O)NCC1OCCN1S(=O)(=O)c1ccc2c(c1)OCCO2 (centres undefined),–,–,?,40µM,–,·
O=C(O)C(c1c[nH]c2cc(Cl)ccc12)N1CCN(CCOc2ccc(Cl)cc2)CC1 (centres undefined),35µM,·,·,·,·,·
Cc1ccc(NS(=O)(=O)c2cc(NC(=O)c3ccc4c(c3)NC(=O)CS4)ccc2Cl)c(C)c1,?,?,–,–,16µM,2.8µM
CCC(C)(C)NC(=O)CNc1cccc(-c2nnnn2C)c1,–,·,·,·,·,·
CCOC(=O)c1c(C)n(-c2ccccc2)c2ccc(OC(=O)c3cccc(Cl)c3)cc12,–,–,–,–,·,–
COc1ccccc1-c1nc(C#N)c(N2CCN(C)CC2)o1,–,·,·,·,·,·
Cc1ccc(NC(=O)CCC(=O)c2cc(C)sc2C)nc1,?,–,–,–,·,?
CC1CCCC(NC(=O)COC(=O)Cc2cn3ccsc3n2)C1C (centres undefined),?,–,–,–,–,50µM
CC(=O)Oc1cccc(N2C(=O)C3CC=CCC3C2=O)c1 (centres undefined),–,–,–,–,–,–[12.7 µM]
O=C(CCc1ncc(-c2c(F)cccc2F)o1)N1CCN(S(=O)(=O)c2cc(F)ccc2F)CC1,–,·,·,·,·,·
Cc1nn(-c2ccccc2)c2c1C(c1cccs1)C(C#N)=C(N)O2 (centres undefined),·,50µM,56µM,40µM,–,35µM
CC(C)c1nc(CNC(=O)CC2C(=O)NCCN2Cc2ccc(F)cc2Cl)cs1 (centres undefined),?,–,–,–,–,·
